PubChem BioAssay (NCATS)
Results filed as inconclusive are left out. Activity calls are given as the source filed them. The call rests on the fitted dose curve; in most records, active means well fitted inhibition curve with a large enough effect; inconclusive means small, poorly fitted or top-dose-only effect; inactive means flat fitted curve, though single readings scatter. *1 amine or outer side, *2 acyl side, *3 side chain or, on linkers, in order; H or OH if unused. Where a SMILES comes first, the peptide text is derived from it. Bridges are numbered along the chain shown (N, C = ends). [ ]: non-standard residue; d: D form. The star is where a group is joined. ξ: configuration not given here. X10 = NC1=NCCC(C(N[*:1])C(=O)[*:2])N1; ΔAla(3-NHCONH2) = NC(=O)NC=C(N)C(=O)O; ξβ3hOrn = NCCCC(N)CC(=O)*; Dap = NC[CH](N)C(=O)O

Columns and labels:
Assay in all cases: Cytotoxic Profiling of Annotated Libraries Using Quantitative High-Throughput Screening (AID 1296008); further: nearly all actives have a fitted effect of over 60% in size
Settings in all cases: Five cell lines viability, CellTiter-Glo ATP luminescence, 48-72 h; max response: active compounds read low
[1] = test system: CRL-7250
In short: (§1)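 Compounds were pin-transferred onto cells and incubated 48 or 72 hr at 37 degree Celsius, 95% humidity. CellTiter-Glo was added, plates sat 10 min at room temperature, then ATP-coupled luminescence was imaged as the viability read-out.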

[2] = test system: HEK293
In short: as §1

[3] = test system: HaCat
In short: as §1

[4] = test system: NIH3T3
In short: as §1
On the % scale 0 is the no-effect control and ±100 the full control effect; potency means the concentration at half of the fitted maximal effect.

Cc1nc2n(c(=O)c1CCN1CCC(C(=O)c3ccc(F)cc3)CC1)CCS2
active: Potency [1] 9.44 µM | Potency [2] 8.41 µM
inactive: max response [3] 1.44% | max response [4] -4.75%

NCCCC(N)CC(=O)NCC1NC(=O)C(CO)NC(=O)C(N)CNC(=O)C(C2CCN=C(N)N2)NC(=O)C(=CNC(N)=O)NC1=O (stereo not drawn) (H-[Dap]S[Dap](ξβ3hOrn)[ΔAla(3-NHCONH2)][X10]; lactam 1-C; configuration not given here)
inactive: max response [1] -12.1% | max response [2] -7.39% | max response [3] -10.9% | max response [4] -5.75%

C[C@@H]1CCC[C@H](C)N1CCCC(O)(c1ccccc1)c1ccccn1 (some centres undefined)
inactive: max response [1] 3.63% | max response [2] -3.44% | outcome [3] | max response [4] -1.21%

CCCCC(CC)CNC(=O)CC(C)OC(=O)CCC(=O)O (centres undefined)
inactive: max response [1] -4.08% | max response [2] 1.54% | outcome [3] | max response [4] -1.58%

CC(C)C(=O)Nc1cccc(C2CN3CCSC3=N2)c1 (centres undefined)
inactive: max response [1] -9.12% | max response [2] -1.66% | max response [3] -7.7% | max response [4] -0.0334%

Cc1[nH]cnc1-c1ccc(Cl)cc1
inactive: outcome [1] | outcome [2] | max response [3] -6.75% | outcome [4]

CN1CCN(N)CC1
inactive: max response [1] -18.2% | outcome [2] | max response [3] 1.4% | outcome [4]

CC(Oc1c(Cl)cccc1Cl)C1=NCCN1 (centres undefined)
inactive: max response [1] -2.82% | max response [2] 4.99% | outcome [3] | max response [4] 3.55%

CO/N=C(\C(=O)O)c1csc(NC(=O)CCl)n1
inactive: outcome [1] | max response [2] -4.55% | outcome [3] | outcome [4]

CSc1ccc(/C=C2/C(C)=C(CC(=O)O)c3cc(F)ccc32)cc1
inactive: outcome [1] | max response [2] 0.521% | outcome [3] | max response [4] -3.24%

CC(C)(C)CC(=O)OCC(=O)[C@@]1(O)CC[C@H]2[C@@H]3CCC4=CC(=O)C=C[C@]4(C)[C@H]3[C@@H](O)C[C@@]21C
inactive: max response [1] -1.84% | outcome [3] | max response [4] -9.28%
active: Potency [2] 15 µM

CCCCCCCC(=O)[O-].CCCCCCCC(=O)[O-].[Zn+2]
inactive: max response [1] -4.35% | max response [2] -2.75% | outcome [3] | max response [4] 4.51%

Cc1cnc(NS(=O)(=O)c2ccc(N)cc2)nc1
inactive: outcome [1] | max response [2] -11.8% | outcome [3] | max response [4] 2.98%

CN1Cc2cc(C(=O)N3CCC(C4CCNCC4)CC3)ccc2N[C@@H](CC(=O)O)C1=O
inactive: max response [1] -4.04% | max response [2] -1.55% | outcome [3] | max response [4] 1.44%

CCCC(=O)OCOC(=O)C1=C(C)NC(C)=C(C(=O)OC)C1c1cccc(Cl)c1Cl (centres undefined)
inactive: max response [1] 4.76% | max response [2] 0.879% | outcome [3] | max response [4] 0.493%

CN1Cc2cc(C(=O)N3CCC(C4CCNCC4)CC3)ccc2NC(CC(=O)O)C1=O (centres undefined)
inactive: max response [1] 0.285% | max response [2] -6.55% | max response [3] -7.2% | max response [4] -2.76%

Nc1ccc([N+](=O)[O-])c(C(F)(F)F)c1
inactive: max response [1] 1.39% | max response [2] 4.93% | outcome [3] | max response [4] 0.447%

CC1(C)O[C@@H]2C[C@H]3[C@@H]4C[C@H](F)C5=CC(=O)C=C[C@]5(C)[C@@]4(F)[C@@H](O)C[C@]3(C)[C@]2(C(=O)CO)O1
inactive: max response [1] -4.6% | max response [2] 1.46% | max response [3] 1.62% | max response [4] -12.6%

O=C(O)c1ccc(OCCN2CCCCC2)cc1
inactive: max response [1] 4.52% | max response [2] -3.98% | outcome [3] | max response [4] 1.34%

CN1CCC(=C2c3ccccc3CCc3cccnc32)CC1
inactive: max response [1] 3.77% | max response [2] 2.67% | outcome [3] | outcome [4]

CO[C@@H]1[C@@H](O[C@@H]2O[C@H](C)[C@@H](O[C@H]3C[C@@](C)(O)[C@@H](O)[C@H](C)O3)[C@H](N(C)C)[C@H]2O)[C@@H](CC=O)C[C@@H](C)[C@@H](O[C@@H]2CC[C@H](N(C)C)[C@@H](C)O2)/C=C/C=C/C[C@@H](C)OC(=O)C[C@H]1OC(C)=O
active: Potency [2] 8.41 µM
inactive: outcome [1] | outcome [3] | max response [4] -2.54%

O=C1CC2(CCCC2)CC(=O)N1
inactive: max response [1] -7.34% | max response [2] 4.63% | outcome [3] | outcome [4]

Cc1oc(=O)oc1COC(=O)[C@@H]1N2C(=O)[C@@H](NC(=O)[C@H](N)c3ccccc3)[C@H]2SC1(C)C
inactive: max response [1] -5.05% | max response [2] -0.753% | outcome [3] | max response [4] -3.48%

Nc1nc(=O)n([C@@H]2O[C@H](CO)[C@@H](O)[C@@H]2F)cc1I
inactive: max response [1] -26.4% | outcome [2] | max response [3] 3.07% | max response [4] -21.4%

CCCc1ncc(C(=O)O)s1
inactive: max response [1] -9.12% | max response [2] 4.41% | outcome [3] | outcome [4]

CCN(CC)C(=O)C1CN2CCc3cc(OC)c(OC)cc3C2CC1OC(C)=O (centres undefined)
inactive: max response [1] -9.43% | outcome [2] | outcome [3] | max response [4] -5.34%

COc1ccc(CCC(C)=O)cc1
inactive: max response [1] -2.07% | outcome [2] | outcome [3] | outcome [4]

Cc1cc(CCCOc2c(C)cc(-c3noc(C(F)(F)F)n3)cc2C)on1
inactive: outcome [1] | max response [2] -24.5% | outcome [3] | outcome [4]

O=C(CS(=O)Cc1ccco1)NC/C=C\COc1cc(CN2CCCCC2)ccn1 (centres undefined)
inactive: max response [1] -3.38% | max response [2] 0.0112% | max response [3] -5.87% | max response [4] -2.51%

COc1cc(C(=O)NC2CCCNC2)cc(OC)c1OC (centres undefined)
inactive: max response [1] 1.65% | max response [2] -8.29% | outcome [3] | max response [4] 4.73%

CC(=O)N(CC(=O)N(C)C)c1ccccc1
inactive: max response [1] -29.6% | max response [2] -63.5% | max response [3] -4.61% | max response [4] 1.94%

OC1(c2ccccc2)CCNCC1
inactive: max response [1] 0.914% | max response [2] 1.58% | max response [3] -1.01% | outcome [4]

C#Cc1ccc(-c2ccccc2F)cc1
inactive: max response [1] -10.3% | max response [2] -8.83% | max response [3] 3.65% | outcome [4]

O=C(O)C(=O)Nc1cccc(-c2nn[nH]n2)c1
inactive: max response [1] -0.0138% | outcome [2] | max response [3] -5.35% | outcome [4]

CCOC(=O)C(O)c1ccccc1 (centres undefined)
inactive: outcome [1] | outcome [2] | outcome [3] | max response [4] 0.37%

NS(=O)(=O)c1cc(C(=O)NN2C[C@H]3[C@H]4CCC(C4)[C@H]3C2)ccc1Cl
inactive: outcome [1] | max response [2] 4.38% | outcome [3] | outcome [4]

CN(C)CCN1CCN(c2cccc(Cl)c2)C1=O
inactive: max response [1] -6.51% | outcome [2] | outcome [3] | outcome [4]

CC(=O)OCC(=O)[C@@]1(O)[C@H](OC(C)=O)C[C@H]2[C@@H]3CCC4=CC(=O)C=C[C@]4(C)[C@@]3(F)[C@@H](O)C[C@@]21C
inactive: outcome [1] | outcome [2] | outcome [3] | outcome [4]

CC(CC(C#N)(c1ccccc1)C(C)C)N(C)C (centres undefined)
inactive: max response [1] -3.29% | outcome [2] | outcome [3] | outcome [4]

CNC(=O)c1c(I)c(NC(C)=O)c(I)c(C(=O)O)c1I
inactive: max response [1] -1.99% | max response [2] -7.17% | outcome [3] | max response [4] 0.318%

COC(=O)c1cc(S(N)(=O)=O)ccc1OC
inactive: max response [1] -27.4% | max response [2] 4.21% | outcome [3] | outcome [4]

CCCC(=O)Nc1ccc(O)c(C(C)=O)c1
inactive: max response [1] -0.565% | outcome [2] | outcome [3] | max response [4] 3.73%

C=CCNc1nc(NCC=C)nc(N2CCN(C(c3ccc(F)cc3)c3ccc(F)cc3)CC2)n1
inactive: max response [1] -3.37% | max response [3] 2.53% | max response [4] -15.1%
active: Potency [2] 8.41 µM

O=C(O)c1ccccc1S
inactive: max response [1] -0.928% | max response [2] 0.0683% | max response [3] 1.95% | max response [4] 1.26%

N#CC1(c2ccc(F)cc2)CCC(=O)CC1
inactive: max response [1] -2.26% | max response [2] -11.6% | outcome [3] | outcome [4]

CN1C(CSCC(F)(F)F)Nc2cc(Cl)c(S(N)(=O)=O)cc2S1(=O)=O (centres undefined)
inactive: max response [1] -17.8% | max response [2] 1.71% | max response [3] 4.02% | outcome [4]

O=C(CCOCCOCCOCCOCCC(=O)Nc1c(I)cc(I)c(C(=O)O)c1I)Nc1c(I)cc(I)c(C(=O)O)c1I
inactive: max response [1] -8.36% | outcome [2] | outcome [3] | max response [4] 0.931%

C[C@H]1C[C@@H]2[C@H]([C@@H](O)C[C@@]3(C)[C@H]2CC[C@]3(O)C(=O)CO)[C@@]2(C)C=CC(=O)C=C12
inactive: max response [1] -5.61% | outcome [2] | outcome [3] | max response [4] 0.285%

O=C1CC(c2ccc(Cl)cc2)CC(=O)N1
inactive: outcome [1] | outcome [2] | outcome [3] | max response [4] -1.3%

COC(=O)c1cc(Cl)ccc1OC
inactive: max response [1] -7.71% | outcome [2] | outcome [3] | outcome [4]

Cc1c(F)cc2c(=O)c(C(=O)O)cn3c2c1CCC3C (centres undefined)
inactive: max response [1] -2.94% | outcome [2] | max response [3] -5.41% | max response [4] -8.9%

C/C(=N/NC(=O)c1ccncc1)C(=O)O
inactive: max response [1] 0.746% | max response [2] 2.14% | outcome [3] | max response [4] 0.247%

O=C(O)CCCC[C@@H]1SC[C@@H]2NC(=O)N[C@@H]21
inactive: outcome [1] | max response [2] -6.79% | max response [3] 4.46% | max response [4] 1.46%

NC(=O)NC1N=C([O][Al])NC1=O (centres undefined)
inactive: outcome [1] | outcome [2] | max response [3] 3.4% | max response [4] 1.11%

CCN(CC)CC(=O)Nc1c(C)cccc1C(=O)OC
inactive: max response [1] 1.74% | max response [2] 2.01% | outcome [3] | max response [4] 1.11%

CC(=O)O[C@H]1CC[C@@]2(C)C(=CC[C@@H]3[C@@H]2CC[C@]2(C)C(C(C)=O)=CC[C@@H]32)C1
inactive: max response [1] -17.3% | max response [2] -0.38% | max response [3] -12.2% | max response [4] -1.15%
